# In the library only some 3.2% were active in any assay of this set; here they are far more common.
# EWS-Fli block: EWS/Fli transcriptional activity inhibition; A673 NR0B1-luciferase reporter, viability-normalised; inhibition, % at 12.6 µM; 350,000 tested, 0.67% active;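 active means mean inhibition of at least 50% after viability correction, with every replicate also passing that limit; inconclusive means mean reaches 50% but only one of two replicates passes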;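 further: firefly luciferase signal divided by Alamar Blue viability fluorescence both relative to DMSO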
# TROY NFkB inh: blocks TROY-dependent signaling in reporter cells | Q293 LMP1-TROYcd NF-kB luciferase reporter, 4 h | inhibition, % at 10 µM | 360,000 tested, 0.98% active;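 active means compounds whose plate-normalised and pattern-corrected inhibition of the luciferase reporter signal at the single screening dose is 50% or more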
# TWEAK Fn14 block: TWEAK-Fn14 signaling inhibition; inhibition, % at 10 µM; 360,000 tested, 2% active; AID 1159606; TWEAK-stimulated Fn14 reporter cells, luciferase luminescence, 8 h; in the data active means inhibition above about 50%
# LGR2 antag: inhibitors of bursicon-induced Drosophila LGR2 receptor cAMP signaling; 380,000 tested, 0.35% active; AID 720647; inhibition, % at 9.99 µM; HEK293 LGR2, CRE-luciferase, bursicon-stimulated, 4 h;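 active means drop in luminescence signal, shown as inhibition above about 50% in the replicate tests, limit read from the data, passing the limit was not always enough; inconclusive means probably only some replicates passing the limit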;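 further: agonist challenge used bursicon conditioned medium at about half maximal strength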
# PAX8 reporter: lowers PAX8-driven luciferase in RMG-I cells. RMG-I TPO-luciferase reporter, SteadyGlo, 24 h. inhibition, % at 12.6 µM. 360,000 tested, 1.2% active. AID 652154;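 active means mean replicate inhibition at least 60% with every replicate also reaching 60%; inconclusive means only one of the two criteria is met; inactive means mean below 60% and not all replicates reaching 60%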;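 further: luciferase light reporting Pax8 driven TPO promoter activity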
# LMP1 NFkB inh: inhibitors of Epstein-Barr LMP1-induced NF-kappaB reporter; 350,000 tested, 0.69% active; inhibition, % at 12.5 µM; LMP1-induced NF-kappaB luciferase reporter cells, luminescence; in the data active means inhibition above about 41%; inconclusive means no clear call, values can overlap the other calls
# Numbers stand for hits; – = inactive; ? = inconclusive; · = no result shown.
SMILES,EWS-Fli block,TROY NFkB inh,TWEAK Fn14 block,LGR2 antag,PAX8 reporter,LMP1 NFkB inh
O=C(CSc1nc2ccccc2s1)N/N=C/c1ccccc1C(=O)O,–,82.3,89.3,–,–,–
C(=C\c1nc2ccccc2[nH]1)/c1ccccc1,·,–,75,·,·,–
CN(C)c1ccc(/C=N/NC(=O)c2ccc3c(c2)OCO3)cc1,–,–,–,–,–,–
C[C@@H]1CN([C@@H](C)CO)C(=O)c2cc(NS(=O)(=O)c3ccc(Cl)cc3)ccc2O[C@@H](C)CCCCO[C@H]1CN(C)C,–,·,·,–,80,·
CCS(=O)(=O)N1CCC(C(=O)Oc2ccc(Br)cc2)CC1,–,–,79,–,–,–
CC(=O)N1CCc2cc(Br)cc(S(=O)(=O)NCCCN(C)Cc3ccccc3)c21,–,–,98.1,–,–,–
C[C@H](CO)N1C[C@H](C)[C@H](CN(C)C(=O)c2ccncc2)Oc2cc(-c3cccc(C#N)c3)ccc2S1(=O)=O,–,·,·,–,–,·
CCCn1c(=S)[nH]c2sc3c(c2c1=O)CCCC3,–,–,–,–,–,–
O=C(CSc1nc(Cc2ccccc2)nc2ccccc12)c1ccc2c(c1)OCCO2,·,–,–,–,·,–
O=C(CNC(=O)/C(=C\c1ccccc1)NC(=O)c1ccc(Br)cc1)OCc1ccccc1,·,·,73,·,·,–
CCCNC(=O)[C@H]1[C@H](CO)[C@H]2Cn3c(ccc(/C=C/c4ccccc4)c3=O)[C@H]2N1CC,–,·,·,–,·,·
CCOc1c(Br)cc(CNc2ccc(N3CCOCC3)cc2)cc1OC,–,–,–,–,–,–
COC(=O)c1ccc(CCc2cc(O)c(Br)cc2O)cc1,–,–,92,–,–,–
CCC(=O)N[C@H]1CC[C@H](CCNS(=O)(=O)c2ccc(Cl)cc2)O[C@H]1CO,–,·,·,–,–,·
O=C(NCCc1ccccc1)C1CCN(S(=O)(=O)N2CCCC2)CC1,–,–,–,–,·,–
Cc1cccc(Cn2nc(C(C)(C)C)cc2C(=O)Nc2ccc(F)cc2)c1,–,58,–,?,–,–
Cc1cc(O)c(C2=Nc3ccccc3SC(c3ccc(Cl)cc3)C2)c(=O)o1 (stereo not drawn),·,75,77,–,–,–
CCS(=O)(=O)N1CCN(c2ccc([N+](=O)[O-])c(NCc3ccccc3)c2)CC1,·,–,–,·,·,–
C[C@@H]1CCCCO[C@H](CN(C)Cc2ccc(C(F)(F)F)cc2)[C@@H](C)CN([C@H](C)CO)C(=O)c2cc(NC(=O)Cc3ccccc3)ccc2O1,–,·,·,–,–,·
CC(C)(C)OC(=O)NCCCCCNC(=O)c1[nH]cnc1C(=O)Nc1ccc(Cl)cc1,–,57,62,–,–,–
CC(=O)c1ccc(-n2c(CCC(=O)O)ccc2-c2ccc(C)cc2)cc1,·,–,–,·,·,–
C[C@H](CO)N1C[C@H](C)[C@@H](CN(C)S(=O)(=O)c2cccs2)OCCCC[C@H](C)Oc2ccc(NS(=O)(=O)c3ccc(Cl)cc3)cc2C1=O,–,·,·,–,100,·
CC(C)(C)c1ccc(-n2nc(C#N)c(Cl)cc2=O)cc1,57.8,89.4,104.7,100.7,111.5,–
C[C@H](CO)N1C[C@H](C)[C@@H](CN(C)Cc2ccc(-c3ccccc3)cc2)Oc2ccc(NC(=O)Nc3ccc(C(F)(F)F)cc3)cc2CC1=O,–,·,·,–,67.9,·
CCN(CC(=O)Nc1c(F)cccc1F)C(=O)c1cc(S(=O)(=O)N(CC)CC)ccc1N1CCCCC1,·,–,–,–,88.0,–
SMILES,EWS-Fli block,TROY NFkB inh,TWEAK Fn14 block,LGR2 antag,PAX8 reporter,LMP1 NFkB inh
O=C(C[C@@H]1CC[C@H]2[C@@H](COC[C@H](O)CN2Cc2nccs2)O1)NCc1ccc(-c2ccccc2)cc1,–,·,·,–,–,·
Cc1ccc(S(=O)(=O)N2[C@@H](c3ccc(C(C)(C)C)cc3)C(C(=O)O)=CC[C@H]2c2ccc(Cl)c(Cl)c2)cc1,–,–,–,–,–,–
O=C(CNc1ccccc1F)Nc1cc(S(=O)(=O)N2CCCCC2)ccc1Cl,–,–,–,–,–,–
Cc1ccc2oc(/N=C(\N)NC(=O)C3CC3)nc2c1,–,–,64.3,·,–,–
COC(=O)[C@H]1[C@H](CO)[C@H]2Cn3c(ccc(C4=CCCC4)c3=O)[C@H]2N1C(=O)C1CC1,–,·,·,–,·,·
COc1ccc(COCC23N=C4SCc5ccccc5C(=O)N4[C@H](c4ccccc4O2)[C@H]3COC(=O)c2ccccc2)cc1,–,·,·,·,–,·
Cc1ccc(C(=O)c2cc([N+](=O)[O-])ccc2N2CCCCC2)c(C)c1,–,–,–,–,89,–
COc1cc(C2c3cc4c(cc3OC(Nc3ccc(C(=O)O)cc3)C2C)OCO4)cc(OC)c1OC (stereo not drawn),52.2,–,–,–,–,–
COc1ccccc1-c1cnc2c(c1)C(=O)N([C@@H](C)CO)C[C@H](C)[C@H](CN(C)C(=O)c1ccccc1)O2,–,·,·,–,–,·
CC(C)NC(=O)Nc1ccc2c(c1)C(=O)N([C@H](C)CO)C[C@@H](C)[C@H](CN(C)C(=O)Nc1ccc3c(c1)OCO3)OCCCC[C@@H](C)O2,–,·,·,–,–,·
CCCNC(=O)N1CC2(CN(Cc3ccc(OC)cc3)C2)c2c(n(C)c3cc(OC)ccc23)[C@H]1CO,–,·,·,–,·,·
COc1ccc(C(=O)c2cc([N+](=O)[O-])ccc2N2CCOCC2)cc1,–,–,–,–,105,–
C[C@H]1CN([C@@H](C)CO)C(=O)Cc2cc(NS(=O)(=O)c3ccc(Cl)cc3)ccc2O[C@H]1CN(C)Cc1ccc(C(F)(F)F)cc1,–,·,·,–,–,·
O=C(C[C@@H]1CC[C@@H]2[C@H](COC[C@H](O)CN2Cc2cccc(F)c2)O1)NCC1CCCCC1,–,·,·,–,–,·
CCCS(=O)(=O)N1CCCC(C(=O)Oc2ccc(Cl)cc2)C1 (stereo not drawn),–,–,–,–,–,–
Cc1ccc2nc(Cl)c(C3CC(c4ccco4)=NN3S(C)(=O)=O)cc2c1 (stereo not drawn),–,–,–,–,–,–
Cc1cc(/C=C2\Cc3ccccc3C2=O)c(C)n1-c1ccccc1,–,–,54,–,–,44
COc1ccc(N=Cc2oc3ccc4ccccc4c3c2O)cc1,–,–,–,–,–,–
Nc1n[nH]c2c1C1(CCCCC1)Cc1ccccc1-2,·,–,–,·,·,–
CCOC(=O)c1sc2ccccc2c1NC(=O)c1coc2ccccc2c1=O,·,–,57.3,–,–,–
CC(=O)c1ccc(-n2c(C)ccc2-c2ccccc2)cc1,·,–,82,·,·,–
CC(C)(C)OC(=O)NCCCC[C@H](NC(=O)c1[nH]cnc1C(=O)Nc1ccc(CNC(=O)OC(C)(C)C)cc1)C(=O)OC(C)(C)C,–,·,·,–,110,·
C=CCN(c1ccc(C(=O)Nc2ccc3c(c2)n(C)c(=O)n3C)cc1)S(C)(=O)=O,–,–,–,–,–,80
C=C1C(=O)[C@]23C[C@H]1CCC2[C@@]1(C)C(C[C@@H]3O)[C@](C)(C(=O)OC)CC[C@@H]1OC(C)=O (stereo partly drawn),53,–,96,92,108,·

# High-throughput results from PubChem BioAssay.
